Screen size: about 2,500 compounds; about 360 (14%) were called active. Not all results are given here. Unmarked numbers belong to inactive results.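 The calls were made as follows: active = signal-lowering compounds whose fitted half-maximal concentration AC50 is no higher than ten times their top tested concentration; inconclusive = flat curve with 30 to 70% inhibition, or poor fit; inactive = flat within 30%, signal increase, or AC50 above limit.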
Experiment: HRP/luminol detection interference without ALR, dose response, artefact control for ALR inhibitor project, biochemical, luminescence, no ALR or DTT, cherry-pick (AID 540356);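 as to activity change, negative = inhibition: 0% = median of neutral control wells and -100% = median of quercitin 100 µM wells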
Conditions: HRP/H2O2 luminol luminescence counterscreen; series mostly up to 10 µM; activity change, negative = inhibition: at the top concentration

| Structure (SMILES) | activity change, negative = inhibition [%] | AC50 |
| --- | --- | --- |
| Oc1ccc(C2CNCCc3c2cc(O)c(O)c3Cl)cc1 (stereo unspecified) | – | 5.92 µM (active) |
| CC(C)(C)c1ccc(Oc2ccc(NC(=O)CCCC(=O)O)cn2)cc1 | -11.2 | – |
| Cc1cccc(C(=O)Nc2ccc(O)cc2)c1 | -13.4 | – |
| C/C(=N\Nc1cccc(Cl)c1)c1ccncc1 | 3.05 | – |
| Oc1cc2c(cc1O)C(c1ccccc1)CNCC2 (stereo unspecified) | – | 4.68 µM (active) |
| Cc1cc(Oc2ncccc2[N+](=O)[O-])c2cc(Cl)ccc2n1 | 0.22 | – |
| COc1ccc(C(=O)N2CCN=C2SCc2cccnc2)c(OC)c1 | -0.521 | – |
| CN(C)c1ccc(NC(=O)CCn2c(=S)oc3ccccc32)cc1 | -3.01 | – |
| C=CCn1c(-c2cccc([N+](=O)[O-])c2)n[nH]c1=S | -6.54 | – |
| Cc1ccc(-c2nc(Nc3cccc(C)c3)sc2CC(=O)O)cc1 | -2.49 | – |
| O=C(Cc1ccccc1)NNc1c2ccccc2nc2ccccc12 | -6.89 | – |
| CN(C)c1ccc(-c2n[nH]c(=S)n2-c2ccccc2)cc1 | -1.29 | – |
| O=C1N/C(=N\S(=O)(=O)Cc2ccccc2)S/C1=C/c1cc([N+](=O)[O-])ccc1O | -0.915 | – |
| CCN(CC)CCCN(C(=O)c1cccc(C)c1)c1nc(-c2ccc(OC)cc2)cs1 | -3.71 | – |
| O=C(NCC(c1ccco1)N1CCc2ccccc21)c1ccccc1F (stereo unspecified) | 0.891 | – |
| O=C(NCC(c1cccnc1)N1CCN(c2ccc(F)cc2)CC1)c1ccco1 (stereo unspecified) | -1.53 | – |
| COc1cccc(N2CCN(CC(=O)NC(C)c3ccccc3)CC2)c1 (stereo unspecified) | -1.52 | – |
| Cn1c(CNS(=O)(=O)c2ccc(Br)cc2)n[nH]c1=S | -0.165 | – |
| Cc1cc(-c2nsc(=O)o2)c(S(C)(=O)=O)s1 | -3.28 | – |
| Cc1cc(C)cc(N2C(=O)CSC2c2ccccn2)c1 (stereo unspecified) | -4.34 | – |
| COc1ccc(C2SCC(=O)N2c2ccc(F)cc2)cc1 (stereo unspecified) | 0.747 | – |
| CCN(CC)c1ccc(NC(=O)CN2CCN(c3ccc(F)cc3)CC2)cc1 | -1.86 | – |
| CCN(CCNS(=O)(=O)c1ccc2[nH]c(=O)sc2c1)c1ccccc1 | -0.959 | – |
| CCN(CC)Cc1c(-c2ccccc2)[nH]c2ccc(C)cc2c1=O | -0.224 | – |
| N#Cc1ccc(CSc2nnc(NC(=O)c3ccc(=O)[nH]c3)s2)cc1 | -1.28 | – |

| Structure (SMILES) | activity change, negative = inhibition [%] | AC50 |
| --- | --- | --- |
| O=[N+]([O-])c1ccc(CSC2=NCCN2)cc1 | -0.782 | – |
| Cc1cc(C)n2cc(CSc3nc4ccccc4[nH]3)nc2n1 | -2.68 | – |
| Cn1c(C2CCCCC2)nc2cc(N)ccc21 | -6.46 | – |
| O=C(CCn1cnc2ccccc21)N/N=C/c1ccc(O)cc1 | – | 9.88 µM (active) |
| COc1cc(/C=N/N2C(=O)C3C4C=CC(CC4)C3C2=O)ccc1O (stereo unspecified) | -1.77 | – |
| CC(=O)N1CC[n+]2c(-c3ccc(Cl)cc3)csc21 | -1.68 | – |
| Cc1cc(O)c(Sc2ncn[nH]2)cc1NS(=O)(=O)c1ccc(Cl)cc1 | -11.3 | – |
| CCCCC(NC(=O)Cc1c(C)c2cc3c(C)c(C)oc3c(C)c2oc1=O)C(=O)O (stereo unspecified) | -14.1 | – |
| COc1cc(/C=N/N2C(C)CCCC2C)cc(Br)c1O (stereo unspecified) | -7.59 | – |
| S=c1nc(-c2cccc(Cl)c2)[nH][nH]1 | -9.58 | – |
| Cc1[nH]c2ccccc2c1N=Nc1cccc(C(=O)O)c1 | -10.3 | – |
| CC(NC(=O)C(=O)N1CCCCC1)C(c1cccs1)N1CCN(c2ccc(F)cc2)CC1 (stereo unspecified) | -2.02 | – |
| Nc1cccc(-c2cn3cccnc3n2)c1 | – | 4.52 µM (active) |
| CC(C)(C)c1ccc(-c2nc3cc(N)ccc3o2)cc1 | -0.704 | – |
| Cc1c(Cl)c(-c2n[nH]c(=S)n2-c2ccccc2)nn1C | -3.37 | – |
| Cc1ccc(S(=O)(=O)Nc2ccc(N(C)C)cc2)cc1 | 0.687 | – |
| S=c1[nH]nc(-c2ccc(Cl)cc2)n1-c1ccc(Cl)cc1 | -8.06 | – |
| Cn1nc(-c2ccc(Cl)cc2)c2cc(C(=O)NCCCN3CCCC3)sc21 | -0.462 | – |
| CSCc1ccc(C(=O)NC(C)c2ccc(-n3ccnc3)cc2)cc1 (stereo unspecified) | 8.36 | – |
| CCN(CC)c1ccc(NC(=O)c2ccc(Br)o2)c(C)c1 | -5.68 | – |
| Nc1ccc2sc(N)nc2c1 | 0.855 | – |
| CC(=O)Oc1cc2oc(=O)cc(C)c2cc1Cl | -1.43 | – |
| Oc1ccc(-c2nc(-c3ccc(O)c(O)c3)cs2)cc1 | – | 6.17 µM (active) |
| O=C(O)c1ccc(CSc2nc3ccccc3o2)cc1 | -3.53 | – |
| CCCCCCCc1c(C#N)c(N)[nH]c(=S)c1C#N | -5.05 | – |

| Structure (SMILES) | activity change, negative = inhibition [%] | AC50 |
| --- | --- | --- |
| CN(C)c1ccc(NC(=O)CN2CCc3ccccc3C2)cc1 | -5.48 | – |
| Nc1ccc(-c2nc3ccccc3[nH]2)cc1 | -5.97 | – |
| O=C(C1CCCN(S(=O)(=O)c2cnc[nH]2)C1)N1CCN(c2ccc(Cl)cc2)CC1 (stereo unspecified) | -7.06 | – |
| COc1cccc(/C=N/NC(=O)NC2CCCCC2)c1O | -11.7 | – |
| CC(=O)N1CCN(C(=S)c2ccc(N(C)C)cc2)CC1 | -6.25 | – |
| COc1ccccc1N1CCN(C2CCCN(C(=O)CCc3c(C)noc3C)C2)CC1 (stereo unspecified) | -1.06 | – |
| COc1ccccc1NS(=O)(=O)c1cc([N+](=O)[O-])ccc1N/N=C/c1c[nH]c2ccccc12 | 3.54 | – |
| CC(C)c1ccc(NC(=O)Cc2c(C(=O)O)n(C)c3ccccc23)cc1 | -6.86 | – |
| COc1ccc(N2CCN(CC(=O)Nc3ccc(C)c(C)c3)CC2)cc1 | -1.61 | – |
| CN(C)c1ccc(/C=N/NC(=O)CCC(=O)NCc2ccccc2)cc1 | 1.49 | – |
| O=C(CCc1ccccc1)N1CCN(c2ccc(F)cc2)CC1 | -3.68 | – |
| COc1cccc(/C=N/n2c(-c3cc(C)[nH]n3)n[nH]c2=S)c1OC | -11.2 | – |
| CC(=O)NC(c1cc(Cl)c2ccccc2c1O)C(C)C (stereo unspecified) | -4.5 | – |
| CCN(CCNC(=O)C1CCN(S(=O)(=O)c2cccc3nsnc23)CC1)c1ccccc1 | -0.842 | – |
| CC(=O)c1ccc(S(=O)(=O)Nc2cccc(S(=O)(=O)NC3=NCCC3)c2)cc1 | 0.003 | – |
| Nc1cccc(/C=C/c2ccncc2)c1 | -4.25 | – |
| O=C(Cn1cnc2ccccc21)N/N=C/c1ccccn1 | -0.451 | – |
| CC(=O)Nc1ccc(N2C(=O)CSC2c2ccccc2[N+](=O)[O-])cc1 (stereo unspecified) | -1.06 | – |
| COc1ccc(CC(=O)N2CCN=C2SCc2ccc([N+](=O)[O-])cc2)cc1 | -0.324 | – |
| NNC(=O)c1ccc(O)cc1O | -15.9 | – |
| Cc1cccc2nc(-c3cccnc3)c(Nc3ccccc3)n12 | 0.126 | – |
| COc1cccc(NC(=O)CN2CCN(c3ccc(F)cc3)CC2)c1 | 0.116 | – |
| COc1ccc(C2NC(=O)CS2)cc1OC (stereo unspecified) | 7.69 | – |
| Cc1ccc(N/N=C2/CCCNC2=O)cc1 | -2.46 | – |
| Cc1[nH]c2ccccc2c1/C=N/NC(=O)Cc1cccs1 | 0.71 | – |

| Structure (SMILES) | activity change, negative = inhibition [%] | AC50 |
| --- | --- | --- |
| COc1cc(-c2nc(=S)[nH][nH]2)cc(OC)c1OC | – | 3.9 µM (active) |
| Oc1[nH]c2ccccc2c1C1=NCCCC1 | -3.74 | – |
| COc1cc(/C=N/N2CCCCC2)cc([N+](=O)[O-])c1O | -15.9 | – |
| O=[N+]([O-])c1ccc(-c2cn(-c3ccccc3F)c(=S)[nH]2)cc1 | -1.24 | – |
| Cc1cccc(N2CC(C(=O)Nc3ccccc3N3CCCC3)CC2=O)c1C (stereo unspecified) | -8.55 | – |
| CCN(CC)c1ccc(CN2CCCCCC2)cc1 | -1.83 | – |
| COc1ccc(N2CCN(C(=O)CCNC(=O)c3ccc(C(C)(C)C)cc3)CC2)cc1 | -1.79 | – |
| Cc1cccc(N2CCN(C(=O)C3CCCN(S(=O)(=O)c4cnc[nH]4)C3)CC2C)c1 (stereo unspecified) | -1.73 | – |
| COc1ccc(C(=O)N2CCCC(Nc3ccc(C)c(C)c3)C2)cc1 (stereo unspecified) | -3.42 | – |
| Cc1nnc2sc(SCc3cccc(Cl)c3)nn2c1=O | -3.49 | – |
| O=C(Nc1ccccc1N1CCCC1)c1cccnc1 | -10.3 | – |
| CNC(=O)c1cc(Nc2nnc(-c3ccc(O)cc3)c3ccccc23)ccc1OC | -3.44 | – |
| Cc1ccc(NC(=O)CCC(=O)N/N=C/c2ccc(O)cc2)cc1 | -3.47 | – |
| Oc1ccc(O)c(-c2cnns2)c1 | – | 5.54 µM (active) |
| CCCn1c(CCC(=O)O)ccc1-c1cccs1 | -6.04 | – |
| COc1ccc(NCC(=O)N/N=C/C2CCCCC2)cc1 | -4.24 | – |
| COC(=O)c1sccc1NC(=O)c1cc(C)on1 | 2.59 | – |
| CC(=O)Nc1ccc(N2C(=O)CSC2c2ccccc2)cc1 (stereo unspecified) | 3.31 | – |
| COc1cccc(/C=N/NC(=O)CNC(=O)c2ccncc2)c1O | -1.7 | – |
| CC(=O)Nc1ccc(S(=O)(=O)Nc2ccc(Nc3ccccc3)cc2)cc1 | -7.75 | – |
| CN(C)c1ccc(NC(=O)CN2CCN(S(=O)(=O)c3cc(Cl)ccc3Cl)CC2)cc1 | -1.2 | – |
| Nc1ccc2nc[nH]c2c1 | -6.66 | – |
| O=C(CNc1ccc2ccccc2c1)NNC1=NCCC1 | -0.851 | – |
| O=c1cc(-c2ccccc2)[nH]c2[nH]n(-c3ccccc3)c(=O)c12 | -14.8 | – |
| COc1ccc(C2CC(c3ccccc3)=NN2c2ccccc2)c(C(=O)O)c1OC (stereo unspecified) | -9.87 | – |

| Structure (SMILES) | activity change, negative = inhibition [%] | AC50 |
| --- | --- | --- |
| COc1ccc2nc(-c3ccc(N)cc3)[nH]c2c1 | -3.19 | – |
| c1ccc(-c2nnc(CN3CCN(c4ccccc4)CC3)o2)cc1 | 1.45 | – |
| Clc1c(CSc2nc3ccccc3o2)nc2ccccn12 | -2.53 | – |
| Cc1ccc(CN2CCSc3ccc(C(=O)NCCCN4CCN(C)CC4)cc32)cc1 | -4.31 | – |
| COc1cc(/C=N/n2c(C)n[nH]c2=S)ccc1OCc1ccccc1 | -10.1 | – |
| COC(=O)[C@H](Cc1ccccc1)NC(=O)N1CCN(c2ccccc2)CC1 | 0.603 | – |
| Cc1ccc(N2CCN(C(=O)CNS(=O)(=O)c3ccc(Br)s3)CC2C)cc1 (stereo unspecified) | -2.85 | – |
| Cc1ccc(-c2n[nH]c(=S)n2/N=C/c2c(C)[nH]n(-c3ccccc3)c2=O)cc1 | -10.5 | – |
| C/C(=N\Nc1ccc(C(=O)O)cc1)c1ccc(Br)cc1 | 0.548 | – |
| COc1ccc(N2CCC(CNC(=O)Nc3ccc(OC)cc3OC)C2)cc1 (stereo unspecified) | -2.98 | – |
| CCN(CC)c1ccc(/C=N\NC(N)=O)cc1 | -3.71 | – |
| O=C(O)c1cc(O)ccc1NC(=O)c1cccc2ccccc12 | -8.12 | – |
| Nc1ccc2nc(NC(=O)C3CCCCC3)sc2c1 | -15.8 | – |
| Cc1c(/C=N\NC(=O)c2ccc(F)cc2)cnn1C | -0.44 | – |
| Cc1cccc(/C=N/n2c(-c3ccccc3)n[nH]c2=S)c1O | -0.122 | – |
| O=C(C[n+]1ccccc1)N/N=C/c1ccc(O)cc1 | – | 6.56 µM (active) |
| Nc1ccc(-c2nc3ccc([N+](=O)[O-])cc3[nH]2)cc1 | -2.03 | – |
| Cc1nc(C)c(CC(=O)N/N=C/c2ccc(O)cc2)c(=O)[nH]1 | -2.84 | – |
| COc1ccc(/C=N/NC(=O)CCn2nc(C)cc2C)cc1O | -8.19 | – |
| COc1ccc(N2C(=O)CSC2c2ccc([N+](=O)[O-])cc2)cc1 (stereo unspecified) | 0.574 | – |
| C/C(Cl)=C\Cn1c(Nc2ccccc2)nc2c1c(=O)n(C)c(=O)n2C | -2.8 | – |

— PubChem BioAssay AID540356 (Broad Institute, 2011)
